This is a sample that favours compounds with a hit; in the whole collection about 12% have one here.
G9a inh – qHTS Assay for Inhibitors of Histone Lysine Methyltransferase G9a. Potency, µM (titrated, usually from 102 µM), most hits filed as inhibitors. Histone-lysine N-methyltransferase EHMT2 (Homo sapiens), Q96KQ7. 8.8% of 350,000 active. G9a H3K9 monomethylation, AlphaScreen, 2 h; further: nearly all actives have a fitted effect of over 75% in size
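AlphaScreen detection with an anti-monomethyl H3K9 antibody quantified product after a 2 h room-temperature reaction containing 500 nM biotinylated H3K9 peptide, 20 µM SAM and 20 nM enzyme, which had been preincubated 15 min with compound.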
PLK1 PBD block – qHTS for Inhibitors of PLK1-PDB (polo-like kinase 1 - polo-box domain): Primary Screen | Serine/threonine-protein kinase PLK1 (Homo sapiens), P53350 | Plk1 PBD binding of FITC phosphopeptide, fluorescence polarization | Potency, µM, hits mostly inhibitors | 2.8% of 360,000 active | AID 720504, 2013; further: series mostly up to about 57 µM; nearly all actives have a fitted effect of over 65% in size
JMJD2A Tudor inh – qHTS Assay for Inhibitors of JMJD2A-Tudor Domain; Lysine-specific demethylase 4A (Homo sapiens), O75164; AlphaScreen JMJD2A-Tudor / H3K4me3 peptide binding; Potency, µM (top dose mostly 114 µM), actives largely listed as inhibitors; 4.4% of 390,000 active; AID 504339, 2011; further: nearly all actives have a fitted effect of over 50% in size
Target sequence (O75164 whole entry, looked up, the tested form may be a part): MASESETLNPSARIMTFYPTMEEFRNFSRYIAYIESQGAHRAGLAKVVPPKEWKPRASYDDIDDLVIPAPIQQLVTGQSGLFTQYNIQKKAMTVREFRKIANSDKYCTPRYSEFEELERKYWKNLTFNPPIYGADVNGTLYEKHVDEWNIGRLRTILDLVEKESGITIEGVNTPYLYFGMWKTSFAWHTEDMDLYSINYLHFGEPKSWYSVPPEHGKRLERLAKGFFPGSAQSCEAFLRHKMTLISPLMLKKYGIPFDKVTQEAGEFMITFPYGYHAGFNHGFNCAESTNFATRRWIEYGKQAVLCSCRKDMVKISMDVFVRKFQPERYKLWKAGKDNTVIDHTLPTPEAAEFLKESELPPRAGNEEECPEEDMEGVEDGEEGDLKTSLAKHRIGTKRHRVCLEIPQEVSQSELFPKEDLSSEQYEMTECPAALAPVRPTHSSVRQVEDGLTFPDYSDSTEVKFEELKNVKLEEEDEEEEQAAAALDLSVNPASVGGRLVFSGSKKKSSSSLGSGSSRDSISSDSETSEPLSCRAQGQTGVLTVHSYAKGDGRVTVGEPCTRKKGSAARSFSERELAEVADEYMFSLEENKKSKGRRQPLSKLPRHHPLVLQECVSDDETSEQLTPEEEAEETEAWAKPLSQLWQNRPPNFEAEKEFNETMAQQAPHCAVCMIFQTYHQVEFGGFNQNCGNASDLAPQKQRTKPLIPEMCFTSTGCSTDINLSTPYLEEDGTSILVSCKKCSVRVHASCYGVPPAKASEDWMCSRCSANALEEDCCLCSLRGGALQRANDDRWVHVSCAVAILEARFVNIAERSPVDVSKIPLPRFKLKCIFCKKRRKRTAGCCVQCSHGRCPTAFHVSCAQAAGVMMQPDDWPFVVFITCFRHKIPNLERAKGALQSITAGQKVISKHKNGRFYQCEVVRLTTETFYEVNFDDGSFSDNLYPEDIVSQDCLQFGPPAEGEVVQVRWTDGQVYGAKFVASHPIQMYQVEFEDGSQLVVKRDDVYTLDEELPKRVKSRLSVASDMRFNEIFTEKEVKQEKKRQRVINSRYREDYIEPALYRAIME
HP1b binding inh – HTS for Inhibitors of HP1-beta Chromodomain Interactions with Methylated Histone Tails; Chromobox protein homolog 1 (Homo sapiens), P83916; Potency, µM (doses to about 114 µM), hits mostly inhibitors; AlphaScreen HP1-beta / biotin-H3K9me3 peptide binding; 0.56% of 390,000 active; AID 540317, 2011; further: nearly all actives have a fitted effect of over 70% in size
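HP1-beta protein (50 nM final) preincubated 30 min at room temperature with biotinylated H3(1-18)K9me3 peptide (50 nM) in PBS pH 7.4, 0.01% Tween-20, then compound added for 30 min. AlphaScreen streptavidin donor/nickel chelate acceptor beads (10 ug/mL final), 30 min dark, luminescence read.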
BAZ2B inh – qHTS Assay for Inhibitors of BAZ2B; 4.4% of 360,000 active; Potency, µM (highest dose often 114 µM), hits mostly inhibitors; AlphaScreen BAZ2B-H3K14Ac peptide displacement; Bromodomain adjacent to zinc finger domain protein 2B (Homo sapiens), Q9UIF8; further: nearly all actives have a fitted effect of over 60% in size
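BAZ2B 50 nM plus b-H3(5-23)K14Ac 50 nM, PBS pH 7.4/0.01% Tween-20, 30 min RT; compound added (max 110 uM), 30 min RT; streptavidin donor/Ni-chelate acceptor beads 10 ug/mL final, 20 min dark; AlphaScreen read.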
Sfp PPTase inh – qHTS Assay for Inhibitors of Bacillus subtilis Sfp phosphopantetheinyl transferase (PPTase); Biochemical Sfp PPTase activity, qHTS; Potency, µM, actives largely listed as inhibitors; 3.5% of 310,000 active; AID 1490, 2009;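 further: the enzyme is Sfp with the accession as filed and its product quenches rhodamine fluorescence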
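Step 1, compound plus 15 nM Sfp-PPTase, 15 min, room temperature. Step 2, add rhodamine-CoA (5 uM) and BHQ-2-YbbR (12.5 uM). Step 3, read 525/598 nm fluorescence at 0 and 30 min.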
Numbers stand for hits; 0 = inactive; ? = inconclusive; - = no result given; ! = a repeat was not active; [ ] = remark or other dose. The call rests on the fitted dose curve; in most records, active means well fitted curve in the direction sought with a large enough effect; inconclusive means small, poorly fitted or top-dose-only effect, or another doubt; inactive means no such curve, though single readings can be large; an effect the other way counts as inactive or inconclusive.

SMILES	G9a inh	PLK1 PBD block	JMJD2A Tudor inh	HP1b binding inh	BAZ2B inh	Sfp PPTase inh
O=C(c1cccnc1)N1C2C=CC(C2)C1(C(F)(F)F)C(F)(F)F (configuration not stated)	0	0	71µM	0	?	0
COc1ccc(/C=C2/SC(=S)N(n3c(C)ccc3C)C2=O)cc1	15.8µM	0	35.5µM	?	10µM	0
COc1ccc(S(=O)(=O)CC(=O)Nc2nnc(C(F)(F)F)s2)cc1	0	0	0	0	0	0
Cc1cc(C)cc(NC(=O)Cn2nnc(-c3nc(-c4ccncc4)no3)c2N)c1	0	-	56µM	0	?	-
COC(=O)c1ccc(NS(=O)(=O)c2ccc3[nH]c4c(c3c2)CCCC4)cc1	?	-	?	0	70.8µM	-
COc1cccc(C(=O)NCCS(=O)(=O)N2CC(C)CC(C)C2)c1 (configuration not stated)	25µM	0	0	0	0	-
Cc1ccccc1NC(=O)Cc1nc(COC(=O)CC(C)c2ccccc2)cs1 (configuration not stated)	0	0	0	0	0	-
O=C1c2ccc([N+](=O)[O-])cc2S(=O)(=O)N1Cc1ccccc1	11µM	0	?	?	?	0
OCCNC(=S)Nc1ccc2c(c1)OCCO2	-	0	0	0	0	0
O=C1/C(=C/N(C(=O)c2ccco2)c2ccc(Br)cc2)Sc2ccccc21	45µM	?	56µM	?	?	0
CS(=O)(=O)c1ccc(C(=O)N(Cc2ccccc2)c2ccccc2)cc1	45µM	0	0	0	0	0
c1cc(N2CCCCC2)nc(N2CCCCC2)n1	-	0	0	0	-	-
C[C@H]([C@H](C)N1CC(=O)NC(=O)C1)N1CC(=O)NC(=O)C1	2.2µM	-	-	-	-	?
NC(=O)[C@@H]1CCNc2c(I)cc([N+](=O)[O-])cc2C(=O)N[C@@H](CCC(=O)O)C(=O)N[C@@H](CO)C(=O)N1	10µM	0	0	0	0	0
CCN(CC)S(=O)(=O)c1ccc(NN=C2CCN(C)CC2)c([N+](=O)[O-])c1	35.5µM	0	?	?	-	0
Fc1ccc(CNC2CCN(Cc3ccccc3)CC2)cc1	-	0	0	0	0	0
O=C(CCNC(=O)C1CCN(S(=O)(=O)c2ccc(F)cc2)CC1)NCc1ccccc1	0	0	0	0	0	0
Cc1ccccc1-c1cncnc1Nc1ccc(F)cc1	-	-	-	-	-	0
Cc1ccc(OCCC(=O)Nc2cc(S(=O)(=O)N3CCOCC3)ccc2N2CCCC2)cc1	-	0	0	0	-	-
Cc1ccc(-c2nn3c(C)nnc3s2)cc1NC(=O)c1ccc(-c2ccc(Cl)cc2Cl)o1	0	0	63µM	0	?	13µM
O=C1c2ccccc2NC(c2ccco2)N1O (configuration not stated)	?	0	0	0	0	0
NC(=O)c1ccc(-c2nnn(CC(=O)N(C3CCCC3)C3CCS(=O)(=O)C3)n2)cc1 (configuration not stated)	0	0	0	0	0	-
COC(=O)c1ccc2nc(C)cc(Nc3ccc(O)cc3)c2c1	?	-	0	0	0	-
CN(C)C(CNC(=O)c1ccc(C(F)(F)F)cc1)c1ccco1 (configuration not stated)	-	0	0	0	0	0
COc1ccc(NC(=O)C(NCC(C)C)c2ccccc2)cc1Cl (configuration not stated)	50µM	0	4.5µM	16µM	40µM	50µM
SMILES	G9a inh	PLK1 PBD block	JMJD2A Tudor inh	HP1b binding inh	BAZ2B inh	Sfp PPTase inh
CC(=O)Nc1ccc(NC(=O)c2ccc(Cl)nc2)cc1	-	0	0	0	0	0
CCC1(c2ccccc2)NC(=S)N(c2ccc(C)cc2)N1 (configuration not stated)	?	0	0	0	0	50µM
CC(C)OCCCNC(=O)c1sc(=S)n(C)c1N	14µM	30µM	0	?	0	50µM
COc1ccc(-c2nc(CSCC(=O)NCCCN3CCCC3=O)c(C)o2)cc1OC	0	21µM	0	0	0	0
O=C(c1cccnc1)N1CCN(C(=O)c2cccc(Cl)c2)CC1	-	0	0	0	0	0
CC(C)C[C@@H](CC(=O)N[C@@H](CCCN)CC(=O)N[C@@H]1CCCC[C@H]1C(=O)N[C@H](CC(=O)N[C@@H](CCC(=O)O)CC(=O)O)Cc1ccccc1)NC(=O)[C@@H]1CCCC[C@H]1N	-	-	-	-	-	0
CCCc1nc2sc3c(SCC(=O)NCc4ccco4)ncnc3c2c2c1CCC2	39.8µM	?	22.4µM	?	28.2µM	50.1µM
COc1ccccc1-n1cnc2cc(NCc3ccccc3O)ccc21	?	18.9µM	0[11.4 µM]	?	35.5µM	0
NNc1nnc2c3cc(F)ccc3n(Cc3ccccc3)c2n1	-	0	0	0	?	0
COc1cccc(OC)c1C(=O)Nc1cc(Cl)ccc1N1CCOCC1	?	0	0	0	0	0
Cc1ccc(N=C2NC(=O)C(CO)(CO)S2)cc1	0	0	0	0	0	0
C/C(=N\Nc1ccccn1)c1cccs1	0	0	0	?	-	0
Cc1ccccc1C(=O)OCC(=O)N(C)c1c(N)n(Cc2ccccc2)c(=O)[nH]c1=O	0[0.501 µM]	0	0	0	0	-
[O-]/C(=C(\C(=S)NCCN1CCOCC1)[n+]1ccccc1)c1ccc(Cl)s1	25.1µM	0	0	0	?	0
NS(=O)(=O)c1cc(C(=O)OCC(=O)c2ccc3c(c2)OCCO3)ccc1Cl	0[12.7 µM]	30µM	0	0	0	0
CC1=NN(c2ccccc2)C(=O)/C1=C/c1cc2cc(C)ccc2nc1N1CCCCC1	0[0.0925 µM]	-	-	-	8.9µM	0
COc1ccc2[nH]c(C)c(CCNc3ccc(C(F)(F)F)cc3[N+](=O)[O-])c2c1	11µM	0	22µM	?	28µM	0
CCN(CC)C1Oc2cc3c(cc2C(c2cc(OC)c(OC)c(OC)c2)C1C)OCO3 (configuration not stated)	-	0	?	0	-	-
Cc1c(C)n(CCC#N)c2ccccc12	0	0	?	0	?	0
CCOC(=O)C1=C(COC(=O)c2ccccc2OC)NC(=O)NC1C (configuration not stated)	3.16µM	0	0	0	0	-
COC(=O)Cc1c(C)c2c(OCc3nn[nH]n3)cc(C)cc2oc1=O	44.7µM	0	0	0	0	0
COc1ccc2[nH]cc(CCNC(=O)c3ccc4ccccc4n3)c2c1	71µM	0	?	0	?	0
COc1ccc2[nH]c(C)c(CCN(Cc3cccs3)C(=S)Nc3ccc(F)cc3)c2c1	?	0	?	?	?	0
CCN(CC)CCOc1ccc(Cc2ccccc2)cc1	0	-	-	-	-	79µM!
COc1ccc(C(=O)C[n+]2cc(Br)cc3ccccc32)cc1[N+](=O)[O-]	35µM	?	79µM	0	0	0
